# Results reported in PubChem BioAssay AID504832 (National Center for Advancing Translational Sciences (NCATS), 2011).
# In all, about 310,000 compounds went through this assay and about 18,000 (5.8%) were called active. Not shown: some 22% with an inconclusive outcome. The sample holds actives, similar compounds and a random draw of the others, so the mix is not that of the screen. Values without a mark were called inactive. The call rests on the fitted dose curve; in most records, active means well fitted inhibition curve with a large enough effect; inconclusive means small, poorly fitted or top-dose-only effect, or another doubt; inactive means no such curve, though single readings can be large or run the other way.
# Assay: Primary qHTS for delayed death inhibitors of the malarial parasite plastid, 48 hour incubation
# Settings: P. falciparum luciferase growth in erythrocytes; series mostly up to 28.7 µM; activity change, negative = inhibition: at the top concentration
# Summary of the method: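 Growth was read as firefly luciferase luminescence after a 48 h, 37 C, 5% CO2 exposure of compounds to reporter-bearing P. falciparum cultures (0.1% parasitemia, 2% hematocrit final) in Albumax-supplemented RPMI 1640.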
# On the % scale 0 is the no-effect control and ±100 the full control effect; potency means the concentration at half of the fitted maximal effect.
SMILES,"activity change, negative = inhibition",Potency
Cc1ccc(-c2noc(CNC(=O)c3ccoc3C)n2)cc1,33.4%,–
COC(=O)C(NC(=O)c1ccc(OC)cc1)(Nc1ncc(S(=O)(=O)c2ccc([N+](=O)[O-])cc2)s1)C(F)(F)F (centres undefined),–,8.28 µM (active)
O=C(O)C1CCCCC1C(=O)N1CCN(S(=O)(=O)c2ccc(F)cc2)CC1 (centres undefined),17.8%,–
Cc1cccc(N(C)C(=O)c2cc(S(=O)(=O)N3CCCCC3)c[nH]2)c1,8.72%,–
CCSc1nc2sc3c(c2c(=O)[nH]1)CC(C)(C)OC3,-4.53%,–
O=C(CCCN1C(=O)/C(=C\c2ccco2)SC1=S)Nc1cccc2ccccc12,5.18%,–
Cn1nc(C(C)(C)C)c([N+](=O)[O-])c1C(N)=O,21.4%,–
Cc1ccc(NC(=O)c2nc[nH]c2C(=O)N[C@@H](CCCCNC(=O)OC(C)(C)C)C(=O)OC(C)(C)C)cc1,–,13.1 µM (active)
CC1CN(C(=O)CCC(=O)NCc2cccnc2)c2ccccc2O1 (centres undefined),8.83%,–
COc1ccc(CCN2C(=O)c3[nH]nc(-c4ccccc4O)c3C2c2ccc(C)cc2)cc1OC (centres undefined),–,9.28 µM (active)
O=C(Nc1ncccc1O)c1ccc(C(=O)c2ccccc2)cc1,–,0.738 µM (active)
COc1ccc(CN2C(=O)CN=C2Nc2ccc(C)cc2C)cc1,-2.89%,–
COc1cc(CCC(=O)N2CCN(c3ccccc3Cl)CC2)cc(OC)c1OC,1.7% [at 0.00184 µM],–
CCc1ccc(NC(=O)Nc2ccncc2)cc1,–,13.1 µM (active)
O=C(Nc1ccc(S(=O)(=O)N2CCCCCC2)cc1)c1c(F)cccc1F,32.2%,–
CC(=O)N(C)c1ccc(NC(=O)Nc2cccc3ccccc23)cc1,66.8%,–
O=C(NCc1cccs1)C1CCN(S(=O)(=O)c2ccc(Cl)cc2)CC1,–,1.85 µM (active)
CCC(=O)c1ccc(OC(=O)/C=C/c2cc(OC)c(OC)c(OC)c2)cc1,10.4%,–
CCCCCn1c(=O)c(C(=O)Nc2c(C)n(C)n(-c3ccccc3)c2=O)c(O)c2ccccc21,122%,–
C/C(=N\NC(=O)c1cc(-c2ccc(O)cc2)nc2ccccc12)c1cccnc1,-9.54%,–
CC(=O)c1ccc(NC(=O)Cn2c(=O)oc3ccccc32)cc1,0.659%,–
Cc1cc(NCc2ccco2)n2c(nc3ccccc32)c1C#N,–,4.15 µM (active)
O=S(=O)(Nc1cccc(-c2ccc(N3CCOCC3)nn2)c1)c1ccc(Cl)c(Cl)c1,1.25%,–
COC(=O)c1ccc(CSc2nnc(N)s2)o1,39%,–
CCOC(=O)c1c(-c2ccccc2)oc2cc(Br)c(O)c(C=O)c12,–,9.28 µM (active)

SMILES,"activity change, negative = inhibition",Potency
CCN(c1ccc2c(c1)OCO2)S(=O)(=O)c1cc(Br)cc2c1N(C(=O)C1CC1)CC2,–,1.47 µM (active)
CCCN(CCC)c1nc2c(C)cccn2c(=O)c1/C=C1/SC(=S)N(Cc2ccco2)C1=O,–,1.31 µM (active)
Cc1cc(N/N=C\c2ccc(Br)cc2)nc(-n2nc(C)cc2C)n1,–,1.04 µM (active)
Cc1cc(CN(C)C(=O)c2cc(COc3ccc(C)c(C)c3)on2)n[nH]1,213%,–
COc1ccc(/C(C)=N\NC(=O)c2ccc(-c3ccccc3)cc2)c(F)c1,9.06%,–
Cc1ccc(C2=NN(C(=O)CSc3nc(N)cc(N)n3)C(c3ccco3)C2)cc1 (centres undefined),5.49%,–
COCCCNC(=O)[C@H]1N2C(=O)c3ccccc3C2SC1(C)C (some centres undefined),1.37%,–
C=CCn1c(SCC(=O)NC(=O)Cc2ccccc2)nc2ccccc2c1=O,0.645%,–
CN(CCc1ccccn1)C(=O)c1ccc(OC2CCN(CCc3ccccc3)CC2)cc1,-14.2%,–
COC(=O)CCNc1ccc2c(c1)OCCO2,157%,–
O=c1c2cc3c(=O)n(CC4CCCO4)c(=O)c3cc2c(=O)n1CC1CCCO1 (centres undefined),0.809%,–
O=c1ccn(Cc2ccccc2Cl)cc1,15.8%,–
COc1ccc(S(=O)(=O)N2CCCCCC2)cc1C(=O)N(C)Cc1cccc(OC)c1OC,–,13.1 µM (active)
Cc1occc(=O)c1OCc1ccc(F)cc1,30.1%,–
Cc1ccc(C)c(NC(=O)COC(=O)CSc2ccccc2)c1,-2.8%,–
COc1ccc2nc(SCc3ccccc3)nc(C)c2c1,255%,–
COC(=O)C1=C(c2ccc(F)cc2F)C[C@@H]2CC[C@H]1N2C(=O)NC1CC1,17.9%,–
Cc1csc(NC(=O)CSc2nc(=O)cc(N)n2-c2ccc(F)cc2)n1,-0.578%,–
Cc1cccc(Nc2nnc(SCC(=O)c3c(N)n(C4CC4)c(=O)[nH]c3=O)s2)c1C,–,11.7 µM (active)
Cc1ccccc1N1CCN(S(=O)(=O)c2ccc3ccccc3c2)CC1,15.2%,–
Cc1ccc(S(=O)(=O)N2CCC(C(=O)N[C@@H](C)C(=O)NCc3ccco3)CC2)cc1,-1.32%,–
CCOC(=O)CNC(=O)N1c2ccccc2Sc2ccccc21,1.41%,–
CC1C(=O)N(Cc2ccccc2)c2ccccc2N1C(=O)c1ccccc1 (centres undefined),0%,–
OCC1(Cc2ccccc2)CCN(Cc2cc3ccccc3o2)CC1,-33%,–
COc1cc(OC)cc(C(=O)NCC(=O)N2CCCCCCC2)c1,-21.4%,–

SMILES,"activity change, negative = inhibition",Potency
CNC(=O)c1sc(Nc2ccc(OCc3ccccc3)cc2)nc1C,-17.7%,–
COc1ccccc1NC(=O)CCN1CCN(c2ccc(Cl)cc2)CC1,-1.28%,–
Clc1ccc(C2[C@H]3CN(CC4CCCCC4)[C@H](c4ccccc4)C34CC2(c2cccnc2)C4)cn1 (some centres undefined),–,3.7 µM (active)
CCC(c1nnc(SCC(=O)NNC(=O)c2ccccc2)n1Cc1ccccc1)N(C)C (centres undefined),2.43%,–
CC(Cc1ccccc1)C(=O)N(C)Cc1ccccc1 (centres undefined),8.7%,–
COc1ccc(C2=NS(=O)(=O)N(C)C(C(=O)N3CCCCC3)=C2)cc1,-6.99%,–
COc1ccc(N(CC(=O)Nc2ccc(F)c(F)c2)S(=O)(=O)c2c(C)[nH]c(=O)[nH]c2=O)cc1,-8.61%,–
COc1cc(C(=O)NCC(=O)NCCSc2ccc(Br)cc2)cc(OC)c1OC,37.5%,–
CN(Cc1cccs1)C(=O)CN1C(=O)c2ccccc2S1(=O)=O,88.3%,–
Cc1ccc(S(=O)(=O)N(C)C)cc1NC(=O)COC(=O)/C=C/c1cccs1,7.2%,–
O=S(=O)(Nc1ccc2nc(N3CCOCC3)sc2c1)c1ccccc1,128%,–
Nc1nc(-c2ccccc2)cc(-c2ccccc2)n1,35.2%,–
O=C(NCc1ccncc1)c1ccc(NS(=O)(=O)c2cccc([N+](=O)[O-])c2)cc1,16.4%,–
Cc1c(C)c2c(OCC(=O)NCCCO)cc3c(c2oc1=O)CCC(C)(C)O3,-25.9%,–
CCOC(=O)C1CCN(S(=O)(=O)c2ccc3c(c2)N(C(C)=O)CCO3)CC1,10%,–
Cc1ccc(NC(=O)COc2ccc(-n3ccnc3)cc2)cc1Cl,–,9.28 µM (active)
N#Cc1cccc(NC(=O)C2CCCN(C(=O)c3ccc(Cl)cc3)C2)c1 (centres undefined),–,9.28 µM (active)
Cc1ccc(S(=O)(=O)NCC(=O)Nc2ccc3c(c2)OCCO3)cc1,-2.04%,–
CC(C)c1ccc(OCC(O)CN2CCN(c3ccccn3)CC2)cc1 (centres undefined),0%,–
Cc1ccc(CSc2nsc(C)c2C#N)cc1,18%,–
CCOCCCn1c(SCC(=O)Nc2cc(OC)ccc2OC)nc2ccccc2c1=O,–,5.86 µM (active)
O=C(NCc1ccc(Cl)cc1)C1CCN(S(=O)(=O)c2cccs2)CC1,9.93%,–
Cc1ccc(C(=O)Nc2ncccc2C)cc1S(=O)(=O)N1CCOCC1,-10%,–
C#CCOCCOCCOCCNc1nc(N2CCN(C(=O)[C@H](CCCCN)n3cc(CCC(=O)O)nn3)CC2)nc(N2CCN(C(=O)[C@H](CCCCN)n3cc(CC(C)O)nn3)CC2)n1 (some centres undefined),3.43%,–
O=C(CSCc1ccccc1)Nc1ccccc1,56.7%,–

SMILES,"activity change, negative = inhibition",Potency
Cc1ccc(NC(=O)Cc2nnc(SCC(=O)Nc3nncs3)n2C)cc1,4.96%,–
CCOCC(=O)Nc1sc2c(c1C(=O)OCC)CCCC2,-25.5%,–
CCN(CC)P(=O)(Oc1cccc(C)c1)N(CC)CC,-9.58%,–
Cc1ccc2oc(C(=O)N3CCN(C)C[C@@H]3C(C)C)c(C)c2c1,3.18%,–
O=S(=O)(NC1CC2CCC1C2)c1ccc(Cl)cc1 (centres undefined),-3.94%,–
COC/C=C/C1=CC2=CC(=O)C(C)(OC(=O)CCC(=O)OC)C(=O)C2=CO1 (centres undefined),36.7%,–
O=C(NNC(=O)C(O)c1ccccc1)NC1CCCCC1 (centres undefined),25.1%,–
CCOC(=O)c1c(NC(=O)CSc2nnc(C)c(=O)[nH]2)sc2c1CCC2,2.76%,–
Cc1ccccc1-c1nc(C#N)c(NCc2ccco2)o1,4.33%,–
CCN1C(=NCCc2cccnc2)N[C@@H](c2ccccc2)C(C(=O)OC)=C1C,–,inactive
Fc1cc(Br)ccc1NC(=S)Nc1cccnc1,7.49%,–
NC(=O)C1CCN(C(=O)c2cn(-c3ccccc3)nc2-c2cccnc2)CC1,20.7%,–
O=C(O)c1ccc(S(=O)(=O)N2CCOCC2)o1,23.6%,–
COc1ccc2nc(/N=C(\N)NC(=O)Nc3ccccc3)nc(C)c2c1,–,1.85 µM (active)
CC1CCN(S(=O)(=O)c2ccc(S(=O)(=O)NCc3ccco3)cc2)CC1,7.63%,–
Cn1cccc1C(=O)N1CCc2ccccc2C1,11.9%,–
COC(=O)c1ccc(CN2CCN(CCCc3ccccc3)C(CCO)C2)cc1 (centres undefined),-11%,–
CC(Sc1nnc(-c2cccs2)n1C1CC1)C(=O)NCC1CCCO1 (centres undefined),29.3%,–
Nc1cccc(CCc2nc3ccccc3[nH]2)c1,68.8%,–
Cc1onc(C(=O)NN)c1C(=O)N1CCN(C(c2ccccc2)c2ccccc2)CC1,–,5.86 µM (active)
Cc1cccc(OP(=O)(Nc2c(C)n(C)n(-c3ccccc3)c2=O)Oc2cccc(C)c2)c1,13.2%,–
CCNC(=O)NC(=O)C(C)OC(=O)c1cc(S(=O)(=O)N2CCCCCC2)ccc1OC (centres undefined),12%,–
O=C(NC1CCCC1)C(c1ccc(Cl)cc1)N(C(=O)c1csnn1)C1CC1 (centres undefined),-27.3%,–
NC(=O)c1ccsc1NC(=O)COC(=O)Cc1n[nH]c(=O)c2ccccc12,31.2%,–
